In PubChem BioAssay (NCI):
About 79,000 compounds went through this panel and 15% of them were active in at least one assay; those are over-represented in the sample as a whole. Values without a mark were called inactive. The source made the active and inactive calls. Cut-off read from the data, not from the text of the source: active = growth inhibition above about 70%; inactive = the rest.

Tests used:
[1] = NCI Yeast Anticancer Drug Screen. Data for the mec2-1 strain (AID 157); details: S. cerevisiae mec2-1 strain, active compounds read high
Summary of the method: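 Vehicle-treated cultures served as reference for growth inhibition of compound-exposed mec2-1 yeast.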

[2] = NCI Yeast Anticancer Drug Screen. Data for the rad14 strain (AID 159);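 note: 0% = growth of vehicle-treated control cultures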; details: S. cerevisiae rad14 strain growth inhibition, active compounds read high
Summary of the method: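 Yeast cells carrying a defined DNA-repair defect were exposed to compounds, and growth inhibition was calculated relative to vehicle-treated control cultures.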

[3] = NCI Yeast Anticancer Drug Screen. Data for the sgs1 mgt1 strain (AID 161);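 note: 0% = growth of cultures given vehicle only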; details: S. cerevisiae sgs1 mgt1 strain, active compounds read high
Summary of the method: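 Genetically altered yeast, compound exposure, growth inhibition relative to vehicle.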

[4] = NCI Yeast Anticancer Drug Screen. Data for the CLN2oe strain (AID 163);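 note: 0% = growth of vehicle-only control cultures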; details: S. cerevisiae CLN2oe strain, active compounds read high
Summary of the method: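 Inhibition relative to vehicle-treated yeast is reported. Cells: strain with genetic alteration in cell-cycle control, grown with compound.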

[5] = NCI Yeast Anticancer Drug Screen. Data for the cln2 rad14 strain (AID 165);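 note: 0% = growth equal to vehicle treated cultures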; details: S. cerevisiae cln2 rad14 strain, active compounds read high
Summary of the method: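 Each compound was tested on cln2 rad14 yeast. Inhibition of growth was calculated against vehicle-exposed controls.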

[6] = NCI Yeast Anticancer Drug Screen. Data for the bub3 strain (AID 167); details: S. cerevisiae bub3 mutant strain, active compounds read high
Summary of the method: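 Compounds were applied to a genetically altered yeast strain carrying a cell-cycle control defect. Growth inhibition was scored against vehicle-treated controls.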

[7] = NCI Yeast Anticancer Drug Screen. Data for the wt2 strain (AID 169);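 note: 0% = growth of vehicle-treated yeast cultures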; details: S. cerevisiae wt2 strain growth inhibition, active compounds read high
Summary of the method: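 Inhibition of yeast growth was determined after compound treatment, normalised to controls receiving only vehicle.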

[8] = NCI Yeast Anticancer Drug Screen. Data for the mlh1 strain (AID 171);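 note: 0% = growth of vehicle-treated control cultures of the same strain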; details: S. cerevisiae mlh1 strain growth inhibition, active compounds read high
Summary of the method: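 Vehicle-normalised growth inhibition of a repair- or checkpoint-altered yeast strain following compound treatment.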

[9] = NCI Yeast Anticancer Drug Screen. Data for the sgs1 strain (AID 173);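 note: 0% = growth of vehicle-only control cultures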; details: S. cerevisiae sgs1 mutant, active compounds read high
Summary of the method: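 Screen format: yeast with repair or checkpoint alterations, compound exposure, growth read relative to vehicle.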

[10] = NCI Yeast Anticancer Drug Screen. Data for the mlh1 rad18 strain (AID 175); details: S. cerevisiae mlh1 rad18 strain growth inhibition, active compounds read high
Summary of the method: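 Vehicle-treated cultures served as the reference for growth inhibition in a yeast strain carrying DNA damage repair alterations exposed to each compound.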

[11] = NCI Yeast Anticancer Drug Screen. Data for the rad18 strain (AID 177); details: S. cerevisiae rad18 mutant growth inhibition, active compounds read high
Summary of the method: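 Test articles were incubated with altered yeast defective in DNA damage repair. Results are given as inhibition of growth versus vehicle.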

[12] = NCI Yeast Anticancer Drug Screen. Data for the rad52 strain (AID 147);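 note: 0% = growth of vehicle-treated control cultures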; details: S. cerevisiae rad52 mutant growth inhibition, active compounds read high
Summary of the method: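 Vehicle-treated cultures served as the reference for growth inhibition of compound-exposed yeast bearing a DNA repair mutation.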

[13] = NCI Yeast Anticancer Drug Screen. Data for the rad50EPP+ strain (AID 151);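 note: 0% = growth of vehicle-treated control cultures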; details: S. cerevisiae rad50 mutant strain, active compounds read high
Summary of the method: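 In this screen, rad50EPP+ yeast were exposed to compounds. Growth inhibition was scored against vehicle-treated controls.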

[14] = NCI Yeast Anticancer Drug Screen. Data for the mgt1 strain (AID 153); details: S. cerevisiae mgt1 mutant growth inhibition, active compounds read high
Summary of the method: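 mgt1 strain exposed; growth vs vehicle control recorded as inhibition.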

[15] = NCI Yeast Anticancer Drug Screen. Data for the rad50 strain (AID 155);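 note: 0% = growth of vehicle-only cultures of the same strain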; details: S. cerevisiae rad50 strain growth inhibition, active compounds read high
Summary of the method: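 Yeast carrying a defined DNA repair defect were exposed to test compounds, and growth was compared with vehicle-treated controls to give percent inhibition.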

[16] = at 5.0 µM (retest, dose inferred, filed as 0.5)
[17] = at 50.0 µM (retest, dose inferred, filed as 5.0)

Work on CCC(=O)OCCn1c2nc(=O)[nH]c(=O)c-2nc2cc(C)c(C)cc21 yielded a growth inhibition ([1]; at 100.0 µM) of -1%, a growth inhibition ([2]; at 1.2 µM) of 3% and a growth inhibition ([2]; at 3.7 µM) of 0%. The growth inhibition ([2]; at 11.0 µM) was 23%, the growth inhibition ([2]; at 33.0 µM) was 14% and the growth inhibition ([2]; at 100.0 µM) was -3%. The growth inhibition [3, 16] was 2%, the growth inhibition [3, 17] was 91% (active) and the growth inhibition ([3]; at 50.0 µM) was 57.5%. For the same molecule, the growth inhibition ([4]; at 1.2 µM) was -7%, the growth inhibition ([4]; at 3.7 µM) was -5% and the growth inhibition ([4]; at 11.0 µM) was -3%. The growth inhibition ([4]; at 33.0 µM) was -5%, the growth inhibition ([4]; at 100.0 µM) was -2% and the growth inhibition [5, 16] was -1%. It also gave a growth inhibition [5, 17] of 3%, a growth inhibition ([5]; at 50.0 µM) of 19.9% and a growth inhibition ([6]; at 1.2 µM) of -7%. The growth inhibition ([6]; at 3.7 µM) was -4%, the growth inhibition [6, 16] was -2% and the growth inhibition ([6]; at 11.0 µM) was -5%. For the same molecule, the growth inhibition ([6]; at 33.0 µM) was 5%, the growth inhibition [6, 17] was 10% and the growth inhibition ([6]; at 50.0 µM) was 3.15%. For the same molecule, the growth inhibition ([6]; at 100.0 µM) was 35%, the growth inhibition ([7]; at 1.2 µM) was -8% and the growth inhibition ([7]; at 3.7 µM) was -1%. The growth inhibition ([7]; at 11.0 µM) was 20%, the growth inhibition ([7]; at 33.0 µM) was 85% (active) and the growth inhibition ([7]; at 100.0 µM) was 93% (active). For the same molecule, the growth inhibition ([8]; at 1.2 µM) was -11%, the growth inhibition ([8]; at 3.7 µM) was -6% and the growth inhibition ([8]; at 11.0 µM) was -5%. The growth inhibition ([8]; at 33.0 µM) was 65%, the growth inhibition ([8]; at 100.0 µM) was 86% (active) and the growth inhibition ([9]; at 1.2 µM) was -15%. For the same molecule, the growth inhibition ([9]; at 3.7 µM) was -7%, the growth inhibition ([9]; at 11.0 µM) was 21% and the growth inhibition ([9]; at 33.0 µM) was 83% (active). The growth inhibition ([9]; at 100.0 µM) was 94% (active), the growth inhibition [10, 16] was 5% and the growth inhibition [10, 17] was 29%. For the same molecule, the growth inhibition ([10]; at 50.0 µM) was 21.1%, the growth inhibition ([11]; at 1.2 µM) was -3% and the growth inhibition ([11]; at 3.7 µM) was -1%. For the same molecule, the growth inhibition ([11]; at 11.0 µM) was -1%, the growth inhibition ([11]; at 33.0 µM) was 7% and the growth inhibition ([11]; at 100.0 µM) was 11%.

In the case of COc1ccc2nc3cccc([N+](=O)[O-])c3c(NCCN(CCO)CCO)c2c1, the growth inhibition ([12]; at 1.2 µM) is reported as 75% (active), the growth inhibition ([12]; at 3.7 µM) is reported as 92% (active) and the growth inhibition ([12]; at 11.0 µM) is reported as 94% (active). The growth inhibition ([12]; at 33.0 µM) was 96% (active), the growth inhibition ([12]; at 100.0 µM) was 96% (active) and the growth inhibition ([13]; at 1.2 µM) was 3%. For the same molecule, the growth inhibition ([13]; at 3.7 µM) was 13%, the growth inhibition ([13]; at 11.0 µM) was 44% and the growth inhibition ([13]; at 33.0 µM) was 78% (active). For the same molecule, the growth inhibition ([13]; at 100.0 µM) was 94% (active), the growth inhibition ([14]; at 1.2 µM) was -3% and the growth inhibition ([14]; at 3.7 µM) was 2%. The growth inhibition ([14]; at 11.0 µM) was 29%, the growth inhibition ([14]; at 33.0 µM) was 71% (active) and the growth inhibition ([14]; at 100.0 µM) was 75% (active). The growth inhibition ([15]; at 1.2 µM) was 43%, the growth inhibition ([15]; at 3.7 µM) was 81% (active) and the growth inhibition [15, 16] was 42%. For the same molecule, the growth inhibition ([15]; at 11.0 µM) was 91% (active), the growth inhibition ([15]; at 33.0 µM) was 94% (active) and the growth inhibition [15, 17] was 96% (active). The growth inhibition ([15]; at 50.0 µM) was 81.2% (active), the growth inhibition ([15]; at 100.0 µM) was 94% (active) and the growth inhibition ([1]; at 1.2 µM) was 14%. For the same molecule, the growth inhibition ([1]; at 3.7 µM) was 82% (active), the growth inhibition [1, 16] was 13% and the growth inhibition ([1]; at 11.0 µM) was 95% (active). The growth inhibition ([1]; at 33.0 µM) was 97% (active), the growth inhibition [1, 17] was 97% (active) and the growth inhibition ([1]; at 50.0 µM) was 86.2% (active). The growth inhibition ([1]; at 100.0 µM) was 97% (active), the growth inhibition ([2]; at 1.2 µM) was 84% (active) and the growth inhibition ([2]; at 3.7 µM) was 96% (active). For the same molecule, the growth inhibition ([2]; at 11.0 µM) was 98% (active), the growth inhibition ([2]; at 33.0 µM) was 98% (active) and the growth inhibition ([2]; at 100.0 µM) was 98% (active). The growth inhibition [3, 16] was 78% (active), the growth inhibition [3, 17] was 94% (active) and the growth inhibition ([3]; at 50.0 µM) was 69.5%. The growth inhibition ([4]; at 1.2 µM) was -5%, the growth inhibition ([4]; at 3.7 µM) was -5% and the growth inhibition ([4]; at 11.0 µM) was 11%. The growth inhibition ([4]; at 33.0 µM) was 61%, the growth inhibition ([4]; at 100.0 µM) was 91% (active) and the growth inhibition [5, 16] was 81% (active). The growth inhibition [5, 17] was 96% (active), the growth inhibition ([5]; at 50.0 µM) was 83.2% (active) and the growth inhibition ([6]; at 1.2 µM) was -13%. It also gave a growth inhibition ([6]; at 3.7 µM) of -18%, a growth inhibition [6, 16] of -41% and a growth inhibition ([6]; at 11.0 µM) of -2%. For the same molecule, the growth inhibition ([6]; at 33.0 µM) was 52%, the growth inhibition [6, 17] was 86% (active) and the growth inhibition ([6]; at 50.0 µM) was 43.6%. For the same molecule, the growth inhibition ([6]; at 100.0 µM) was 96% (active), the growth inhibition ([7]; at 1.2 µM) was -2% and the growth inhibition ([7]; at 3.7 µM) was -1%. For the same molecule, the growth inhibition ([7]; at 11.0 µM) was 11%, the growth inhibition ([7]; at 33.0 µM) was 53% and the growth inhibition ([7]; at 100.0 µM) was 93% (active). It also gave a growth inhibition ([8]; at 1.2 µM) of 5%, a growth inhibition ([8]; at 3.7 µM) of 25% and a growth inhibition ([8]; at 11.0 µM) of 61%. The growth inhibition ([8]; at 33.0 µM) was 84% (active), the growth inhibition ([8]; at 100.0 µM) was 86% (active) and the growth inhibition ([9]; at 1.2 µM) was 80% (active). The growth inhibition ([9]; at 3.7 µM) was 90% (active), the growth inhibition ([9]; at 11.0 µM) was 93% (active) and the growth inhibition ([9]; at 33.0 µM) was 95% (active). For the same molecule, the growth inhibition ([9]; at 100.0 µM) was 96% (active), the growth inhibition [10, 16] was 68% and the growth inhibition [10, 17] was 97% (active). For the same molecule, the growth inhibition ([10]; at 50.0 µM) was 74.5% (active), the growth inhibition ([11]; at 1.2 µM) was 94% (active) and the growth inhibition ([11]; at 3.7 µM) was 96% (active). The growth inhibition ([11]; at 11.0 µM) was 96% (active), the growth inhibition ([11]; at 33.0 µM) was 95% (active) and the growth inhibition ([11]; at 100.0 µM) was 95% (active).
